Measurements published in PubChem BioAssay (Tox21).
Several values for one entry are separate records, joined by “and”; a condition that tells them apart may be missing. Equal values may be shown once. Inconclusive results are not listed. Where a structure was tested more than once in an assay, its records may differ in their call. Activity calls are given as the source filed them. Unless noted, calls follow the shape of the dose curve; as a rule, active = well fitted curve in the direction sought with a large enough effect in the repeat runs; inconclusive = weak or mixed curves; inactive = no such curve, though single readings can be large; an effect the other way counts as inactive or inconclusive.

Columns and labels:
[1] = qHTS assay to identify small molecule antagonists of the peroxisome proliferator-activated receptor delta (PPARd) signaling pathway - cell viability counter screen (AID 743213); also: nearly all actives have a fitted effect of over 50% in size; also: potency is read from the fitted curve at half-maximal effect
Outline: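 HEK293H PPARd UAS-bla cells, 5 h pre-incubation, compound + L165041 300 nM final, 17 h 37 C; B/G FRET substrate 2 h RT; then CellTiter-Glo 30 min RT, luminescence.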

[2] = qHTS assay to identify small molecule agonists of the farnesoid-X-receptor (FXR) signaling pathway - cell viability counter screen (AID 743218); also: nearly all actives have a fitted effect of over 45% in size; also: potency is read from the fitted curve at half-maximal effect
Outline: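 Cytotoxicity counter-screen run in parallel, same wells: FXR-UAS-bla HEK 293T cells dosed 16 h at 37 C, viability read by CellTiter-Glo luminescence after 30 min at room temperature.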

[3] = molecular target: Bile acid receptor (Homo sapiens) (UniProt Q96RI1); test: qHTS assay to identify small molecule agonists of the farnesoid-X-receptor (FXR) signaling pathway (AID 743220; active = well fitted activation curve with a large enough effect in the signal ratio in the repeat runs, not every such curve was filed as active; the % refers to the signal ratio)
Bile acid receptor (Homo sapiens), sequence (Q96RI1 whole entry, looked up): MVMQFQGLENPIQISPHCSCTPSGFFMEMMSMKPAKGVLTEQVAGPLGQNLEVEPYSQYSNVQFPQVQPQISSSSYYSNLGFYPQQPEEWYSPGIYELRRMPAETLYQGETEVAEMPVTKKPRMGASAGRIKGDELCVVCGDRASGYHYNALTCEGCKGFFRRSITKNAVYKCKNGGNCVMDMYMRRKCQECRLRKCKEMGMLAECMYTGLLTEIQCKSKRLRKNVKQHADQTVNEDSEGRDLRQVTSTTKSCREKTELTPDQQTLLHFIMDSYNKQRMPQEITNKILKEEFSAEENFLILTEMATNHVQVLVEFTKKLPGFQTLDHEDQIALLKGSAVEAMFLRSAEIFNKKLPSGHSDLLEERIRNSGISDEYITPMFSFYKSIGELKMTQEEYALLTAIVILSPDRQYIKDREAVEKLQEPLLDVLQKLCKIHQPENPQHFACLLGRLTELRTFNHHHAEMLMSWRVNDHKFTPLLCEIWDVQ
Outline: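 Beta-lactamase reporter under UAS control in GeneBLAzer FXR HEK 293T cells (5000/well) measured with LiveBLAzer FRET substrate after 2 h at room temperature. Compound exposure lasted 16 h at 37C.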

[4] = qHTS assay to identify small molecule antagonists of the farnesoid-X-receptor (FXR) signaling pathway - cell viability counter screen (AID 743221; active = well fitted cell-killing curve with a large enough effect in the repeat runs, not every such curve was filed as active; also: nearly all actives have a fitted effect of over 50% in size; also: potency is read from the fitted curve at half-maximal effect)
Outline: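 FXR-UAS-bla HEK 293T cells were treated with test compounds plus chenodeoxycholic acid (50 uM final) for 16 h at 37 C. Cell viability in the same wells was then read as CellTiter-Glo luminescence after 30 min at room temperature.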

[5] = molecular target: Vitamin D3 receptor (Homo sapiens) (UniProt P11473); test: qHTS assay to identify small molecule agonists of the vitamin D receptor (VDR) signaling pathway (AID 743222; calls by dose curve)
Vitamin D3 receptor (Homo sapiens), sequence (P11473 whole entry, looked up): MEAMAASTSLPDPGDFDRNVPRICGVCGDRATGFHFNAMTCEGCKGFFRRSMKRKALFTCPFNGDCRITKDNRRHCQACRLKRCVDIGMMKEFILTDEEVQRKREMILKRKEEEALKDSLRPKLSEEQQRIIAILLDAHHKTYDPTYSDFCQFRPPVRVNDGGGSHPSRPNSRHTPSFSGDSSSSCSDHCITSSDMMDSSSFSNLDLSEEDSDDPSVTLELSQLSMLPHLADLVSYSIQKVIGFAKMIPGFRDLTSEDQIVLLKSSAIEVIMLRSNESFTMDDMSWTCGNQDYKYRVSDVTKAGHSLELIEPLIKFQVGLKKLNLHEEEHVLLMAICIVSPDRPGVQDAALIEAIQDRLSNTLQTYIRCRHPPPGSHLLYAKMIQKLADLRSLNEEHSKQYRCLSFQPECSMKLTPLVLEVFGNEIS
Outline: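 Quantitative HTS agonist-mode screen: compounds in DMSO were pin-transferred onto VDR-bla cells and incubated 16 h at 37C, 5% CO2. Reporter activity was detected with LiveBLAzer B/G FRET substrate after 2 h at room temperature.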

[6] = molecular target: Vitamin D3 receptor (Homo sapiens) (UniProt P11473); test: qHTS assay to identify small molecule antagonists of the vitamin D receptor (VDR) signaling pathway (AID 743223; active = well fitted inhibition curve with a large enough effect in the signal ratio in the repeat runs, not every such curve was filed as active; the % refers to the signal ratio)
Outline: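 VDR-bla cells were plated, incubated 4 h at 37C, then given compound and 1alpha,25-dihydroxyvitamin D3 (3 nM final). After 16 h at 37C, LiveBLAzer B/G FRET substrate was added for 2 h at room temperature and fluorescence read.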

[7] = qHTS assay to identify small molecule agonists of the vitamin D receptor (VDR) signaling pathway - cell viability counter screen (AID 743224); also: nearly all actives have a fitted effect of over 50% in size; also: potency is read from the fitted curve at half-maximal effect
Outline: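 Viability is measured in the same wells as the VDR-bla reporter assay: after 16 h compound treatment and 2 h substrate loading, CellTiter-Glo is added and luminescence read 30 min later.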

[8] = molecular target: Peroxisome proliferator-activated receptor delta (Homo sapiens) (UniProt Q03181); test: qHTS assay to identify small molecule antagonists of the peroxisome proliferator-activated receptor delta (PPARd) signaling pathway (AID 743215; active = well fitted inhibition curve with a large enough effect in the signal ratio in the repeat runs, not every such curve was filed as active; the % refers to the signal ratio;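 also: cells stimulated with agonist L165041 at 300 nM final during compound exposure; series mostly up to about 62 µM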)
Peroxisome proliferator-activated receptor delta (Homo sapiens), sequence (Q03181 whole entry, looked up): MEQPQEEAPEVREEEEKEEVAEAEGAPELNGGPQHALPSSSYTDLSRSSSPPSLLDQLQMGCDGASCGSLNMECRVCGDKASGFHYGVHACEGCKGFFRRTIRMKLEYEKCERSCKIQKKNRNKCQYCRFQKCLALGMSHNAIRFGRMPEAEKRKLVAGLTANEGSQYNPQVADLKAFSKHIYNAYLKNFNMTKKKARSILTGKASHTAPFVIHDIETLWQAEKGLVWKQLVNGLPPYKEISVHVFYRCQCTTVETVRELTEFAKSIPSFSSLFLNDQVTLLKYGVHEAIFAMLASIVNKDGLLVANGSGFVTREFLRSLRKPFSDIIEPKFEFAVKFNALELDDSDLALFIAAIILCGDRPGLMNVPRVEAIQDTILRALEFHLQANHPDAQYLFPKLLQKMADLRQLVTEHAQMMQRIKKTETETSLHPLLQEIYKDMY
Outline: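 Inhibition of L165041-driven (300 nM final) PPARd signaling is scored in HEK293H UAS-bla cells. Exposure lasts 17 h at 37 C; beta-lactamase activity is then read by FRET substrate fluorescence after 2 h at room temperature.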

[9] = molecular target: Bile acid receptor (Homo sapiens) (UniProt Q96RI1); test: qHTS assay to identify small molecule antagonists of the farnesoid-X-receptor (FXR) signaling pathway (AID 743217; active = well fitted inhibition curve with a large enough effect in the signal ratio in the repeat runs, not every such curve was filed as active; the % refers to the signal ratio)
Outline: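 Antagonist mode against 50 uM (final) chenodeoxycholic acid stimulation in FXR-bla HEK 293T cells, 16 h at 37 °C. Inhibition detected as reduced beta-lactamase activity via LiveBLAzer B/G FRET fluorescence after 2 h at room temperature.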

Measured: Potency

CO/C=C(/C(=O)OC)c1ccccc1COc1cccc(C(F)(F)F)n1
inactive: [1] | [2] | [3] | [4] | [5]

CC1(C)[C@H](C=C(Cl)Cl)[C@@H]1C(=O)O[C@@H](C#N)c1cccc(Oc2ccccc2)c1
inactive: [1] | [2] | [4] | [5] | [6] | [7]

Oc1ccc(Cl)c(Cl)c1Cl
inactive: [8] | [2] | [3] | [5] | [6]

O=C(CCl)c1ccc(Cl)cc1Cl
inactive: [9]
inactive and 29.8 µM (active): [1] | [4]
inactive and 18.8 µM (active): [7]

CC(C)(C)c1cc([N+](=O)[O-])cc([N+](=O)[O-])c1O
inactive: [1] | [2] | [5]

CCOS(C)(=O)=O
inactive: [8] | [9] | [3] | [5] | [6] | [7]

NCCCNCCCN
active: [1] 49.7 µM
inactive: [5]

O=C(N[C@H](c1ccccc1)[C@@H]1CN2CCC1CC2)c1c(Cl)ccc(C(F)(F)F)c1Cl
inactive: [1] | [3] | [5]
active: [2] 70.2 µM

CO/N=C(/C(=O)OC)c1ccccc1COc1ccccc1C
inactive: [1] | [2] | [3] | [4] | [5] | [6]

O=C(CBr)Nc1ccc(Cl)cc1C(=O)c1ccccc1F
inactive: [1] | [2] | [4] | [5] | [6] | [7]

NC(=O)CI
inactive: [1] | [2] | [4] | [5] | [6]

O=C1CN=C(c2ccccc2)c2cc(Cl)ccc2N1CC1CC1
inactive: [1] | [5] | [6] | [7]

ClCC(Br)CBr (stereo not drawn)
inactive: [1] | [2] | [4] | [5] | [6]

O=C1c2ccccc2C(=O)C1C(=O)C(c1ccccc1)c1ccccc1
inactive: [1] | [4]

CC(=O)C(C)(C)C
inactive: [1] | [2] | [4] | [7]

O=C(NC(=O)c1c(F)cccc1F)Nc1cc(Cl)c(Oc2ncc(C(F)(F)F)cc2Cl)c(Cl)c1
active: [2] 37.3 µM
inactive: [8]

O=S1(=O)OC(c2cc(Br)c(O)c(Br)c2)(c2cc(Br)c(O)c(Br)c2)c2ccccc21
inactive: [8] | [9] | [3] | [5]

Cc1ccc2ccccc2c1
inactive: [8] | [9] | [2] | [3] | [7]

O=C(O)C(F)(F)C(F)(F)C(F)(F)C(F)(F)C(F)(F)C(F)(F)C(F)(F)C(F)(F)C(F)(F)F
inactive: [8] | [2]

COC1=CC(=O)O[C@@H](CCc2ccccc2)C1
inactive: [8] | [2] | [4] | [5] | [7]

CC(=O)CCC(C)=O
inactive: [1] | [2] | [5] | [6] | [7]

COc1cc(Cl)c(OC)cc1Cl
inactive: [1] | [2] | [5] | [7]

CCOP(=S)(OCC)SCn1nnc2ccccc2c1=O
active: [1] 54.9 µM | [2] 43.6 µM | [7] 54.9 µM

C[C@]12CC[C@H]3[C@@H](CCC4=CC(=O)CC[C@@H]43)[C@@H]1CC[C@@H]2OC(=O)CCC1CCCCC1
inactive: [8] | [2] | [4] | [5] | [6] | [7]

CCCCC(CC)COP(=O)(Oc1ccccc1)Oc1ccccc1 (stereo not drawn)
inactive: [1] | [2] | [3] | [5] | [6]

CC(C)(Cl)[N+](=O)[O-]
inactive: [8] | [9] | [2] | [3] | [4] | [5] | [6] | [7]

CCOC(=O)C(Cl)C(C)=O (stereo not drawn)
inactive: [1] | [2] | [4] | [5] | [6] | [7]

C=CC[C@]1(O)CC[C@H]2[C@@H]3CCC4=CC(=O)CCC4=C3C=C[C@@]21C
inactive: [1] | [2] | [4] | [7]

O=S1OC[C@@H]2[C@H](CO1)[C@]1(Cl)C(Cl)=C(Cl)[C@@]2(Cl)C1(Cl)Cl (stereo partly drawn)
active: [7] 49 µM
inactive: [1] | [9] | [5]

BrCC(Br)C1CCC(Br)C(Br)C1 (stereo not drawn)
inactive: [2]

COc1ccc(-c2ccccc2)cc1NNC(=O)OC(C)C
inactive: [3] | [5]
active: [7] 57.2 µM

CO[C@@H]1[C@H](OC(=O)NC(=O)CCl)CC[C@]2(CO2)[C@H]1[C@@]1(C)O[C@@H]1CC=C(C)C
inactive: [8] | [4] | [7]
active: [2] 0.0021 µM

C/C(=C\c1ccccc1)[N+](=O)[O-]
active: [2] 13.8 µM | [4] 43.6 µM | [7] 24.5 µM

C=C(C#N)CCC#N
inactive: [2] | [4] | [5]

CCCCC(O)(Cn1cncn1)c1ccc(Cl)cc1Cl (stereo not drawn)
active: [7] 48.9 µM
inactive: [2] | [3]

CCC(COC(=O)c1cc(OC)c(OC)c(OC)c1)(c1ccccc1)N(C)C (stereo not drawn)
inactive: [2] | [4] | [5]

OCCCBr
inactive: [2] | [7]

O=C(O)COc1ccc(Cl)cc1
inactive: [8] | [2] | [4] | [5] | [7]

CC(C)(C)C(O)C(Oc1ccc(Cl)cc1)n1cncn1 (stereo not drawn)
inactive: [4]

Cc1ccc(-c2c(Cl)nc(C#N)n2S(=O)(=O)N(C)C)cc1
inactive: [2] | [4] | [5]

CN1C[C@H](CNC(=O)OCc2ccccc2)C[C@@H]2c3cccc4c3c(cn4C)C[C@H]21
inactive: [7]
active: [2] 13.3 µM
